# Measurements taken from paper PMC10812921, “Transcriptional Coactivator BOB1 (OBF1, OCA-B) Modulates the Specificity of DNA Recognition by the POU-Domain Factors OCT1 and OCT2 in a Monomeric Configuration”.
# Experiments:
# POU1 (OCT1 POU domain) = POU1 (OCT1 POU domain) (human, UniProt P14859 260-458); assay: EMSA-SELEX-seq; no BOB1; 20 mM Tris-HCl pH 7.6, 140 mM NaCl, 10% glycerol, 0.5 mM EDTA, 0.05% Triton X-100, 0.1 mg/mL BSA, 0.1 mg/mL poly(dI-dC), 5 mM DTT, room temperature, 20 min; high values mean tight binding; details: protein: recombinant; dsDNA, one strand shown
# How it was run: (§1)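 After expression in E. coli BL21, tagged POU-domain proteins were purified under denaturing conditions and then renatured. Each binding reaction held 30 ng protein and 300 ng of a PCR-amplified double-stranded random 35-nt library in 20 μL Tris–HCl pH 7.6 binding buffer, with or without 28 ng coactivator protein, for 20 min at RT. Bands holding complexes were cut from native 6% PAGE, eluted and PCR-amplified across four rounds, and the output was Illumina-sequenced. The value given for binding preference is the share, in percent, of sequenced 8-mers fitting a motif pattern.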
# POU2 (OCT2 POU domain) = molecular target: T1, POU2 (OCT2 POU domain) (human, UniProt P09086 175-386); assay: as above; details: protein: recombinant; dsDNA, one strand shown
# T1 sequence: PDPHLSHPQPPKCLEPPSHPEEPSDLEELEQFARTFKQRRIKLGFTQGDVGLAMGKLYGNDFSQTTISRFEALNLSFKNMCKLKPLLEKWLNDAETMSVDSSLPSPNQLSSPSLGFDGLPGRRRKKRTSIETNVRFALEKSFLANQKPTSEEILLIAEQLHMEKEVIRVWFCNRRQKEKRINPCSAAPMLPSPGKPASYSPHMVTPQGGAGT
# How it was run: as §1
# [1] = molecular target: POU1 (OCT1 POU domain);BOB1 (OBF1, OCA-B) (human;human, UniProt P14859;Q16633 260-458;1-256, |); assay: EMSA-SELEX-seq; with BOB1 (ternary complex band); 20 mM Tris-HCl pH 7.6, 140 mM NaCl, 10% glycerol, 0.5 mM EDTA, 0.05% Triton X-100, 0.1 mg/mL BSA, 0.1 mg/mL poly(dI-dC), 5 mM DTT, room temperature, 20 min; high values mean tight binding; details: protein: recombinant;recombinant; copies: 1;1; dsDNA, one strand shown
# How it was run: as §1
# [2] = molecular target: T2, POU2 (OCT2 POU domain);BOB1 (OBF1, OCA-B) (human;human, UniProt P09086;Q16633 175-386;1-256, |); assay: as above; details: protein: recombinant;recombinant; copies: 1;1; dsDNA, one strand shown
# T2 sequence 1: T1 sequence
# T2 sequence 2: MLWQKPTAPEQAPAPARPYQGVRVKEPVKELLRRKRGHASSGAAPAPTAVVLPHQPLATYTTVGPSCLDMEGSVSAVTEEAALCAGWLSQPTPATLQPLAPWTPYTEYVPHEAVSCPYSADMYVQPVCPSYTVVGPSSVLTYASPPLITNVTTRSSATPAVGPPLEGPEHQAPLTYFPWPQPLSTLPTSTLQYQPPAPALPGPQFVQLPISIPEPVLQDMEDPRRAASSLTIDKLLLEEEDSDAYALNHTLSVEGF
# How it was run: as §1
# POU1 (OCT1 POU domain), sequence (P14859 260-458): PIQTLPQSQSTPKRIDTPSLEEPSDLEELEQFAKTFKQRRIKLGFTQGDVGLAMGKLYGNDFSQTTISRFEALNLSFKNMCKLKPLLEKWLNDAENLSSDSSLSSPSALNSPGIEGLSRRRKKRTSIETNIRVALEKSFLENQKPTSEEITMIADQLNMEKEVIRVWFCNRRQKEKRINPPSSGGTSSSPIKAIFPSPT
Sequence,binding signal (POU1 (OCT1 POU domain)),binding signal (POU2 (OCT2 POU domain)),binding signal [1],binding signal [2]
AATGTAAA,0.614 % of ANNNNAAN 8-mers,0.509 % of ANNNNAAN 8-mers,0.547 % of ANNNNAAN 8-mers,0.552 % of ANNNNAAN 8-mers
AACGAAAT,0.0744 % of ANNNNAAN 8-mers,0.0783 % of ANNNNAAN 8-mers,0.0675 % of ANNNNAAN 8-mers,0.0636 % of ANNNNAAN 8-mers
AGAAGAAT,0.0515 % of ANNNNAAN 8-mers,0.0737 % of ANNNNAAN 8-mers,0.0597 % of ANNNNAAN 8-mers,0.0603 % of ANNNNAAN 8-mers
AGCTAAAC,0.0187 % of ANNNNAAN 8-mers,0.0236 % of ANNNNAAN 8-mers,0.0265 % of ANNNNAAN 8-mers,0.0256 % of ANNNNAAN 8-mers
AAAGAAAT,0.145 % of ANNNNAAN 8-mers,0.112 % of ANNNNAAN 8-mers,0.16 % of ANNNNAAN 8-mers,0.0958 % of ANNNNAAN 8-mers
AGACAAAG,0.0404 % of ANNNNAAN 8-mers,0.0374 % of ANNNNAAN 8-mers,0.0558 % of ANNNNAAN 8-mers,0.0248 % of ANNNNAAN 8-mers
AAACCAAT,0.0336 % of ANNNNAAN 8-mers,0.0265 % of ANNNNAAN 8-mers,0.0437 % of ANNNNAAN 8-mers,0.0347 % of ANNNNAAN 8-mers
ACGTCAAT,0.0339 % of ANNNNAAN 8-mers,0.0426 % of ANNNNAAN 8-mers,0.0269 % of ANNNNAAN 8-mers,0.0322 % of ANNNNAAN 8-mers
ATACAAAC,0.0648 % of ANNNNAAN 8-mers,0.0512 % of ANNNNAAN 8-mers,0.0819 % of ANNNNAAN 8-mers,0.0528 % of ANNNNAAN 8-mers
AACGTAAC,0.0179 % of ANNNNAAN 8-mers,0.0236 % of ANNNNAAN 8-mers,0.0211 % of ANNNNAAN 8-mers,0.0272 % of ANNNNAAN 8-mers
ATGTAAAG,0.489 % of ANNNNAAN 8-mers,0.393 % of ANNNNAAN 8-mers,0.489 % of ANNNNAAN 8-mers,0.477 % of ANNNNAAN 8-mers
ATGAGAAT,0.101 % of ANNNNAAN 8-mers,0.134 % of ANNNNAAN 8-mers,0.0784 % of ANNNNAAN 8-mers,0.106 % of ANNNNAAN 8-mers
AGGCGAAG,0.024 % of ANNNNAAN 8-mers,0.0305 % of ANNNNAAN 8-mers,0.0242 % of ANNNNAAN 8-mers,0.0297 % of ANNNNAAN 8-mers
ACAAGAAC,0.0214 % of ANNNNAAN 8-mers,0.0201 % of ANNNNAAN 8-mers,0.0144 % of ANNNNAAN 8-mers,0.0297 % of ANNNNAAN 8-mers
ATTAGAAC,0.0427 % of ANNNNAAN 8-mers,0.0564 % of ANNNNAAN 8-mers,0.0355 % of ANNNNAAN 8-mers,0.0355 % of ANNNNAAN 8-mers
